Results from PubChem BioAssay (Tox21).
“And” between values parts separate entries of the source, which are not always exact repeats. Equal entries are not always repeated. Records with an inconclusive call do not appear. Where a call stands in place of a potency, no number is given. Values without a mark were called inactive. The source made the active and inactive calls. The call rests on the fitted dose curve; in most records, active means well fitted cell-killing curve with a large enough effect in the repeat runs; inconclusive means weak or mixed curves, or effect the other way; inactive means no such curve, though single readings can be large or run the other way.
Potency means the concentration at half of the fitted maximal effect.

Assay: qHTS assay to identify small molecule antagonists of the thyroid receptor (TR) signaling pathway - cell viability counter screen (AID 743064); further: nearly all actives have a fitted effect of over 50% in size
Conditions: GH3.TRE-Luc viability, CellTiter-Fluor, 24 h; series mostly up to 70.3 µM; activity change, negative = cytotoxic: at the top concentration
Excerpt: National Center for Advancing Translational Sciences [NCATS]
NIH Chemical Genomics Center [NCGC]
U.S. Environmental Protection Agency [EPA]
National Institutes of Environmental Health Sciences [NIEHS]
National Toxicology Program [NTP]
U.S. Food and Drug Administration [FDA]
Thyroid receptor (TR), a nuclear hormone receptor, plays an important role in development, proliferation, differentiation, metabolism, brain function, and cardiovascular system. […] To profile the Tox21 10K compound library in TR signaling, a cell-based GH3-TRE-Luc assay (GH3.TRE-Luc cell line, developed by the laboratory of Dr. Albertinka J. Murk, Wageningen University) was used to measure the inhibition of TR. GH3 (rat pituitary tumor) cells stably expressing a TR activity sensor consisting of two TR response elements and a luciferase reporter gene. The cytotoxicity of the Tox21 compound library against the GH3.TRE-Luc cell line was tested in parallel by measuring the cell viability using CellTiter-Fluor assay (Promega, Madison, WI) in the same wells.
Tox21 Assay Protocol Summary:
GH3.TRE-Luc cells were dispensed at 1500 cells/4 uL/well into 1536-well white solid bottom plates using a Multidrop Combi dispenser (Thermo Fisher Scientific Inc., Waltham, MA). After the assay plates were incubated at 37 C for 4 hours, 23 nL of library compound or DMSO controls was transferred to the assay plates by a pintool station (Kalypsys, San Diego, CA), followed by addition of 1 ul of T3 (1 nM, final concentration in the wells) to stimulate TR transactivation. The assay plates were incubated at 37 C for 23.5 h, and then 1 uL of CellTiter-Fluor reagent (Promega, Madision, WI) of measuring cytotoxicity was added to each well using a Bioraptr Flying Reagent Dispenser (FRD) workstation (Beckman Coulter, Indianapolis, IN, USA). The plates were incubated at 37C and 5% CO2 for additional 30 min, and fluorescence intensity was measured by a ViewLux plate reader (PerkinElmer, Shelton, CT).
In the case of `CC/C(C)=N/O`, the Potency is reported as “inactive”.
For `COC(=O)OC`, the Potency was “inactive”.
With `CCn1cc(C(=O)O)c(=O)c2cc3c(cc21)OCO3` the Potency was “inactive”.
In the case of `O=C1CCCCCCCCCCC1`, the “activity change, negative = cytotoxic” value is reported as 10.6%.
With `CC(=O)Nc1ccc(CC(=O)O)cc1` the “activity change, negative = cytotoxic” value was 16.7%.
In the case of `CC1(C)[C@@H](O[C@H]2O[C@H](C(=O)O)[C@@H](O)[C@H](O)[C@H]2O[C@@H]2O[C@H](C(=O)O)[C@@H](O)[C@H](O)[C@H]2O)CC[C@]2(C)[C@H]3C(=O)C=C4[C@@H]5C[C@@](C)(C(=O)O)CC[C@]5(C)CC[C@@]4(C)[C@]3(C)CC[C@@H]12`, the Potency is reported as “inactive”.
With `CN1CCCC1=O` the Potency was “inactive”.
In the case of `COC(=O)/C=C\C(=O)OC`, the “activity change, negative = cytotoxic” value is reported as -1.74%.
In the case of `C=C(CC(=O)O)C(=O)O`, the Potency is reported as “inactive”.
In the case of `CC(=O)OC/C=C(\C)CCC=C(C)C`, the Potency is reported as “inactive”.
In the case of `CC/C=C(\C(=O)N[C@@H]1C(=O)N2C(C(=O)OCOC(=O)C(C)(C)C)=C(COC(N)=O)CS[C@H]12)c1csc(N)n1`, the Potency is reported as “inactive”.
With `c1cnc2c(c1)ccc1cccnc12` the Potency was 7.77 µM (active) and 6.86 µM (active) and 15.4 µM (active).
In the case of `C=CC(=O)NCOCCCC`, the Potency is reported as “inactive”.
For `NC(=O)NC(N)=O`, the Potency was “inactive”.
In the case of `CCCCCNCCCCC`, the Potency is reported as “inactive”.
In the case of `OC[C@H]1O[C@@H](Oc2ccc(O)cc2)[C@H](O)[C@@H](O)[C@@H]1O`, the Potency is reported as “inactive”.
For `OC1CCCCC1`, the Potency was “inactive”.
In the case of `O=C(Cl)c1ccc(C(=O)Cl)cc1`, the “activity change, negative = cytotoxic” value is reported as 0.0268%.
In the case of `CC1=CC(=O)CC(C)(C)C1`, the Potency is reported as “inactive”.
With `CN=C(NC#N)NCCSCc1nc[nH]c1C` the Potency was “inactive”.
With `C[Si](C)(C)N[Si](C)(C)C` the Potency was “inactive”.
In the case of `CCc1cccc(O)c1`, the “activity change, negative = cytotoxic” value is reported as 6.67% [at 95 µM].
For `Cc1cc(C)cc(O)c1`, the Potency was “inactive”.
In the case of `N#CCC(=O)O`, the “activity change, negative = cytotoxic” value is reported as 26.6%.
For `Cc1ccc(C)c(S(=O)(=O)O)c1`, the Potency was “inactive”.
For `COc1c(Cl)ccc(Cl)c1C(=O)O`, the Potency was “inactive”.
For `CC(=O)OCCC(C)C`, the Potency was “inactive”.
In the case of `CC(C)c1ccc(C(C)C)cc1`, the Potency is reported as “inactive”.
In the case of `CC(O)CNCC(C)O` (stereo not given), the “activity change, negative = cytotoxic” value is reported as 17.1%.
With `CCCCCCCCC(=O)O` the Potency was “inactive”.
With `OCCOCCOCCOCCOCCO` the Potency was “inactive”.
In the case of `Clc1cccc(Cl)c1NC1=NCCN1`, the Potency is reported as “inactive”.
For `COc1cc(NC(=O)CC(C)=O)c(OC)cc1Cl`, the “activity change, negative = cytotoxic” value was -0.828% [at 95 µM].
With `O=[N+]([O-])c1ccccc1C(F)(F)F` the Potency was “inactive”.
With `C=CC(C)(C)C` the “activity change, negative = cytotoxic” value was 13.4%.
For `Cc1ccc(Cl)cc1`, the Potency was “inactive”.
In the case of `OCC(CO)(CO)CO`, the “activity change, negative = cytotoxic” value is reported as -0.502%.
For `O=Cc1ccc(CO)o1`, the “activity change, negative = cytotoxic” value was 10.5%.
With `COCN(COC)c1nc(N(COC)COC)nc(N(COC)COC)n1` the “activity change, negative = cytotoxic” value was 3.72%.
With `COc1ccc([C@@H]2CC(=O)c3c(O)cc(O[C@@H]4O[C@H](CO[C@@H]5O[C@@H](C)[C@H](O)[C@@H](O)[C@H]5O)[C@@H](O)[C@H](O)[C@H]4O)cc3O2)cc1OC` the Potency was “inactive”.
